Screening data from PubChem BioAssay.
gsp agonist = agonists of gsp mutant (McCune-Albright syndrome) | gsp mutant cells, cAMP HTRF, 30 min | 0.13% of 340,000 active | Potency, µM (doses to about 76.9 µM), inactives show top-dose activation (cAMP increase), usual class: activators | AID 624287; active = well fitted activation curve with a large enough effect; inconclusive = small, poorly fitted or top-dose-only effect, or another doubt; inactive = no such curve, though single readings can be large or run the other way; cell line not stated here;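 also: phosphodiesterase inhibitor Ro 20-1724 added with compounds to block cAMP breakdown; potency is read from the fitted curve at half-maximal effect; nearly all actives have a fitted effect of over 60% in size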
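Cells stably selected in G418 were plated at 2000/well, grown 16-24 hr, then given compounds in DMSO with the PDE inhibitor […] (300 uM solution added) for 30 min at 37C; cAMP was read by HTRF.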
BRCA1 expr act = increases BRCA1 expression | 1.1% of 380,000 active | Potency, µM (doses to about 46.1 µM), for inactives: top-dose activation, hits mostly activators | MCF7-BRCA1-FFLuc reporter, luminescence, 48 h; response scale: scaled: vehicle 0%, 10 µM genistein 100%; also: potency is read from the fitted curve at half-maximal effect; nearly all actives have a fitted effect of over 80% in size
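First, MCF7-BRCA1-FFLuc cells (2000/well) attach for 2 h; next, compounds are pin-added and incubated 48 h at 37 °C; finally, luciferase reagent is added and luminescence read after 15 min.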
gsp antagonist = antagonizes gsp, the McCune-Albright syndrome mutation | gsp-mutant cells, cAMP HTRF, 30 min | Potency, µM (highest dose often 76.9 µM), inactives show at the top dose activity change, negative = inhibition, actives largely listed as inhibitors | 0.4% of 340,000 active | AID 624288; calls by dose curve; cell line not stated here;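 also: intracellular cAMP measured with PDE inhibitor Ro 20-1724 present during compound exposure; potency is read from the fitted curve at half-maximal effect; % is scaled to controls: 0 for no effect and ±100 for the full control effect; nearly all actives have a fitted effect of over 65% in size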
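HTRF cAMP read-out (cAMP-d2 plus anti-cAMP antibody-K in lysis buffer, 30 min RT). Before lysis, cells are exposed to compounds with […] for 30 min at 37C in DPBS containing Ca/Mg, BSA and Tween 20.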
IDH1 R132H inh = blocks human mutant IDH1 R132H enzyme | IDH1-R132H enzyme, NADPH consumption, diaphorase/resazurin fluorescence | Potency, µM (doses to about 76.6 µM), for inactives: at the top dose activity change, negative = inhibition, actives largely listed as inhibitors | 0.093% of 390,000 active; also: potency is read from the fitted curve at half-maximal effect; % is scaled to controls: 0 for no effect and ±100 for the full control effect; nearly all actives have a fitted effect of over 65% in size
Target sequence (O75874 whole entry R132H, stated change not applied): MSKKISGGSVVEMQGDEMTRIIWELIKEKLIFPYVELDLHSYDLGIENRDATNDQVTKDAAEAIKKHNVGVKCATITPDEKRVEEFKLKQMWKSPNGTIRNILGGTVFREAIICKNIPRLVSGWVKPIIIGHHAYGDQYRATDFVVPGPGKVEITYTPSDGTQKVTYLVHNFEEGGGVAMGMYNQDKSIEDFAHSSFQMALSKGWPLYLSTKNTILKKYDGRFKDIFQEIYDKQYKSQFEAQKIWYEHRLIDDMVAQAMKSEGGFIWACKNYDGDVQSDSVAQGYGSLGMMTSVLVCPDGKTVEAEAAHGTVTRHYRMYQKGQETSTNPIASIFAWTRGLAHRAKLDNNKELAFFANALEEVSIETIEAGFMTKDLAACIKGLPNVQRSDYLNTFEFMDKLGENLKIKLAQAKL
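IDH1-R132H (0.5 ug/mL) preincubated 30 min with compound, then NADPH (0.016 mM) and alpha-KG (2 mM) added; 80 min at RT, pH 7.5. Remaining NADPH coupled via diaphorase/resazurin to fluorescence (540/590 nm); concentration-response curves normalized to no-enzyme control.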
IL-2 act = activates IL-2 in a cell-based reporter assay; IL-2 activation reporter assay, cell-based qHTS; stimulated with anti-CD3/CD4/CD28 beads; in transgenic mouse T cells; activation, % (series mostly up to about 46 µM); 0.065% of 360,000 active; AID 652025; in the data active = activation above about 50%; inconclusive = mostly about 30% to 49%; also: 0% is about no effect
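Readout: EGFP and DsRed signals by fluorescent plate cytometry. Unstimulated transgenic mouse T cells received compound 60 min before antibody-bead stimulation, then incubated 18 h at 37 degrees C.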
* = called active by the depositor; ? = inconclusive; / = no result shown; [ ] = dose if it differs, or a comment. A selection: hits, their analogues and other compounds. The true share with any hit is near 1.5%. Unless noted, calls follow the shape of the dose curve; as a rule, active = well fitted curve in the direction sought with a large enough effect; inconclusive = small, poorly fitted or top-dose-only effect, or another doubt; inactive = no such curve, though single readings can be large; an effect the other way counts as inactive or inconclusive.

SMILES	gsp agonist	BRCA1 expr act	gsp antagonist	IDH1 R132H inh	IL-2 act
Clc1ccc(OCc2nnc(-c3ccccc3Br)o2)c(Cl)c1	5%	3.2µM*	10%	7%	1
CCOc1ccc(-c2cc(C(=O)N3CCN(c4cccc(C(F)(F)F)c4)CC3)c3ccccc3n2)cc1	/	/	/	6%	/
CCOc1ccc(C2C=C(c3cccc(OC)c3)Nc3nnnn32)cc1 (configuration not stated)	/	23%	/	10%	/
CCOc1ccc(CCNC(=O)c2cccc3c2C(=O)N(CCOC)C3)cc1OCC	-3%[15.4 µM]	-8%	0%	6%	55*
c1ccc2c(c1)[nH]c1c(N3CCSCC3)ncnc12	21%	-76%	14µM*	2%	-4
O=[N+]([O-])c1ccccc1OCC(O)CN1CCN(CC(O)COc2ccccc2[N+](=O)[O-])CC1 (configuration not stated)	-21%	-20%	13%	-1%	0
Cc1ccc(NC(=O)c2ccc3c(c2)NC(=O)CS3)nc1	-6%[15.4 µM]	7.9µM*	-16%	-8%	-5
N#CC1=C(S)N(c2ccccc2)C(c2ccc(-c3cccc(Cl)c3)o2)NC1=O (configuration not stated)	5%	-61%	-21%	41µM*	-1
S=C(Nc1ccc2c(c1)OCO2)N1CCN(Cc2ccco2)CC1	10%	3.5µM*	0%	4%	1
Cc1ccnc(NCc2cc(C)ccc2O)c1	0%[15.4 µM]	85%	4%	6%	0
NNC(=S)Nc1cccc(-c2n[nH]c(=S)o2)c1	10µM*	16%	1%	7%	1
C=CCOc1ccc(/C=N/Nc2ccccn2)cc1OC	-24%[15.4 µM]	5µM*	4%	-4%	-4
O=C(NCc1cccs1)c1cc(-c2cccs2)on1	-15%	68%	14%	-6%	-4
C=CCn1c(=O)[nH]c2cc(C(=O)N3CCN(c4cccc(Cl)c4)CC3)ccc2c1=O	-42%	-63%	32µM*	1%	0
CN(Cc1cccc(F)c1)CC(O)COCc1ccccc1Cl (configuration not stated)	9%	-6%	11µM*	-1%	-2
CC1CC1C(=O)Nc1ccc(-c2ccccc2)cc1 (configuration not stated)	-56%	2.5µM*	1%	7%	1
Cc1c(C(=O)Nc2cccc(Cl)c2)c2ccccn2c1CCc1ccncc1	-9%[15.4 µM]	-22%	28µM*	-1%	-5
O=C1CC2C(CCC23OCCO3)c2ccc3ccccc3c21 (configuration not stated)	28%	10µM*	-8%	7%	0
O=C(Nc1ccc(F)cc1)C1CC2CCC1C2 (configuration not stated)	12%	-6%	3%	-8%	0
CCCCOc1ccc(C2/C(=C(\O)c3ccc4c(c3)OCCO4)C(=O)C(=O)N2CCCN2CCOCC2)cc1 (configuration not stated)	15%[15.4 µM]	1%	0%	-5%	-1
CCc1nc(N)nc(N)c1-c1ccc(Cl)c([N+](=O)[O-])c1	-6%	-66%	9%	8%	0
OCc1nc2ccccc2[nH]1	/	7%	/	/	/
COc1ccc(-c2cn(-c3ccccc3)nc2CO)cc1	-6%	?	-20%	6%	0
COc1ccc(N(C(=O)c2snc(C(N)=O)c2N)C(C(=O)NC2CCCC2)c2ccco2)c(OC)c1 (configuration not stated)	19%[15.4 µM]	-35%	-5%	-22%	2
CCC(=O)Nc1ccccc1-c1nc2ccccc2n(Cc2cccc(Br)c2)c1=O	/	/	/	-11%	/
SMILES	gsp agonist	BRCA1 expr act	gsp antagonist	IDH1 R132H inh	IL-2 act
O=CC(=O)c1ccc(F)cc1	/	0%	/	/	/
Cn1c(CO)cnc1SCC(=O)c1ccc(F)cc1	25%	10µM*	7%	0%	-3
N#C/C(=C(/O)CN1CCCCC1)c1nc(-c2ccc(Cl)cc2)cs1	-1%	7.1µM*	-4%	0%	-2
COc1ccc(C(=O)c2ccsc2N)cc1	19%[15.4 µM]	11µM*	4%	5%	1
O=C(Nc1ccc(Nc2ccccc2)cc1)c1ccc(Cl)cc1	-26%	-4%	-10%	7%	0
Cc1noc(C)c1COc1ccccc1C(=O)N(C)Cc1ccc(F)cc1	7%	-23%	2%	-6%	-3
CC(=O)c1sc(C(C)(C)C)cc1NC(=O)CCC(=O)O	8.9µM*	6%	14%	-6%	-1
CCC(C)NC(=O)CSc1c2c(nc3ccccc13)CCCC2 (configuration not stated)	13µM*	-4%	3%	1%	-4
CCc1cccc(NC(=O)CN2C(=O)COc3ccc(S(=O)(=O)N4CCC(C)CC4)cc32)c1	/	/	/	-7%	/
COc1ccc(S(=O)(=O)Nc2cccc(-c3ccc(N4CCCCCC4)nn3)c2)cc1OC	-4%	?	25µM*	6%	-3
CC(=O)Nc1ccc(-c2cn3ccsc3n2)cc1	11%	?	-3%	-4%	-3
CC(C(=O)Nc1nc(-c2ccc(F)c(F)c2)cs1)N1C(=O)C2CC=CCC2C1=O (configuration not stated)	-3%	-16%	35µM*	-5%	-1
COC(=O)c1ccn(Cc2ccccc2Cl)n1	-5%[15.4 µM]	13µM*	3%	5%	2
O=C(Cn1cc(C(=O)C2CC2)c2ccccc21)Nc1ccc(Br)cc1	/	/	/	-7%	/
Cc1ccc(SCCC(=O)N2CCC(C(N)=O)CC2)cc1	2%	24%	0%	-3%	-2
CCCN1CNc2c(c(=O)[nH]c(=S)n2Cc2ccc(OC)c(OC)c2)C1	/	7%	/	/	/
CC1(Cc2ccccc2Cl)C(=O)Nc2ccc(OC(F)(F)F)cc21 (configuration not stated)	/	-43%	/	/	-1
c1ccc(-c2noc(-c3ccno3)n2)nc1	0%	66%	7%	13%	1
O=C(CSc1nnc(-c2cccs2)o1)c1cccs1	-49%	92%	-5%	1%	-2
COc1cc(N(C)C)c(OC)cc1/C=C1\Cc2ccccc2C1=O	/	-25%	/	/	/
Cc1cc(/C=N/NC(=O)c2ccoc2C)cc(C)c1O	1%	7.9µM*	/	-4%	-4
Cn1cccc1C(=O)OCC(=O)NCc1ccc2c(c1)OCO2	22%	16%	-3%	1%	0
COc1ccc(C(CC(=O)c2ccccc2)S(=O)(=O)c2ccc(C)cc2)cc1 (configuration not stated)	13%	10µM*	5%	4%	-3
CCCn1cnc2cc(NCc3ccc(OC)cc3OC)ccc21	/	/	/	-6%	/
Cc1cc(OCCN2CCOCC2)ccc1Cl	0%	13µM*	6%	-12%	-2
SMILES	gsp agonist	BRCA1 expr act	gsp antagonist	IDH1 R132H inh	IL-2 act
C(=N\N1CCN(c2ccccn2)CC1)/c1ccccn1	16%[15.4 µM]	11µM*	3%	-3%	0
CN1CCN(CCOc2ccc(-c3ccccc3)cc2)CC1	10%	7.9µM*	-5%	3%	1
N#Cc1ccc(C=NN2CCCCCC2)cc1	5%[15.4 µM]	6.3µM*	3%	12%	-1
Clc1ccc2[nH]c3c(N4CCC5(CC4)OCCO5)ncnc3c2c1	9%	-72%	35µM*	3%	-4
Cc1ccc(Cc2nc3ccccc3nc2SCC(=O)N2CCN(c3ccc(F)cc3)CC2)cc1	/	/	/	-14%	/
CN(C)CCNC(=O)CN1N=C(c2ccccc2)CCC1=O	/	/	/	-16%	/
CCOC(=O)c1c(C)c(-c2ccccc2)n(CC(=O)NCc2ccccc2)c1C	/	5%	/	-3%	/
CC1=NN(c2ccccc2)C(=O)/C1=C\C=C\c1ccccc1	15%[15.4 µM]	-11%	-8%	-9%	4
Cc1cc(-c2ccc(S(=O)(=O)NCc3ccc(F)cc3)cc2)on1	-48%	-25%	0.79µM*	-1%	-2
